Inconclusive results are not listed. The source made the active and inactive calls. Unless noted, calls come from the whole dose curve; as a rule, active = well fitted curve in the direction sought with a large enough effect; inconclusive = small, poorly fitted or top-dose-only effect, or another doubt; inactive = no such curve, though single readings can be large; an effect the other way counts as inactive or inconclusive.
What was measured:
[1] = biological target: Cytochrome P450 2D6 (Homo sapiens) (UniProt P10635); test: qHTS Assay for Inhibitors and Substrates of Cytochrome P450 2D6 (AID 891); note: nearly all actives have a fitted effect of over 60% in size; note: potency is the fitted concentration of half-maximal effect;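 for activity change, negative = inhibition: luciferin methyl ether substrate demethylated by CYP2D6 with NADPH regeneration; % is set by controls: 0 for no effect and ±100 for the full control effect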
Cytochrome P450 2D6 (Homo sapiens), sequence (P10635 whole entry, looked up): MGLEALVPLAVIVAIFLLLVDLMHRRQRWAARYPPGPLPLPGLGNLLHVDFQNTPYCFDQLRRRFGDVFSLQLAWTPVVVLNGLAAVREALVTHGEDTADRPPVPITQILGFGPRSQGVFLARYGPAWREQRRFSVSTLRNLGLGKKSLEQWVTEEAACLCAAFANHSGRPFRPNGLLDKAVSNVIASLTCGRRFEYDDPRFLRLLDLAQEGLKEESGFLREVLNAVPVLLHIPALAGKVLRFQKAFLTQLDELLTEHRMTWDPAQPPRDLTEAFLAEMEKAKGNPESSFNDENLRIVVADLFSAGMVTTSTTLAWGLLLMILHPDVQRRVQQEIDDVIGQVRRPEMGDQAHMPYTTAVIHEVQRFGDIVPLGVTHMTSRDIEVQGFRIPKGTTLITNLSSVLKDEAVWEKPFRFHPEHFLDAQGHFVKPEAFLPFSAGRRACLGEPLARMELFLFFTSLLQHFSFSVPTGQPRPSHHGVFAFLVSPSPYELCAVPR
In short: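 Human CYP2D6 (5 nM) with 30 uM Luciferin-ME EGE (at Km) in 100 mM KPO4, compound preincubated 10 min, then NADPH regeneration system for 60 min at room temperature. Luciferin read by luminescence; normalized to 1.43 uM quinidine.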

[2] = S16 Schwann cell PMP22 intronic element beta-lactamase assay (AID 624044; calls by dose curve;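 note: 0% = DMSO and -100% = potassium clavulanate positive control; nearly all actives have a fitted effect of over 15% in size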)
In short: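 Rat S16 Schwann cells with beta-Lac driven by a PMP22 intronic element, compound-treated 24 h at 37 °C. LiveBLAzer FRET B/G read: 460 nm normalized to potassium clavulanate vs DMSO; 535 nm FRET as viability; concentration-effect curves classified.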

[3] = tested on: CP211; test: qHTS profiling for inhibitors of Plasmodium falciparum proliferation (AID 504749); note: nearly all actives have a fitted effect of over 60% in size; note: potency is the fitted concentration of half-maximal effect; conditions: P. falciparum in erythrocytes, SYBR Green DNA, 72 h; series mostly up to 12.8 µM
In short: (§1)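 Three-day growth assay of blood-stage parasites in erythrocytes (0.3% parasitemia, 2.5% hematocrit) at 37 C, 5% CO2, quantified by SYBR Green DNA staining after overnight detergent lysis.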

[4] = tested on: CP215; test: as above; conditions: P. falciparum in erythrocytes, SYBR Green DNA, 72 h; series mostly up to 12.8 µM
In short: as §1

[5] = tested on: CP269; test: as above; conditions: P. falciparum in erythrocytes, SYBR Green DNA, 72 h; series mostly up to 12.8 µM
In short: as §1

[6] = tested on: CP315; test: as above; conditions: P. falciparum in erythrocytes, SYBR Green DNA, 72 h; series mostly up to 12.8 µM
In short: as §1

[7] = tested on: CP335; test: as above; conditions: P. falciparum in erythrocytes, SYBR Green DNA, 72 h; series mostly up to 12.8 µM
In short: as §1

[8] = tested on: DFO2036; test: as above; conditions: P. falciparum in erythrocytes, SYBR Green DNA, 72 h; series mostly up to 12.8 µM
In short: as §1

[9] = tested on: DIV17; test: as above; conditions: P. falciparum in erythrocytes, SYBR Green DNA, 72 h; series mostly up to 12.8 µM
In short: as §1

[10] = tested on: DIV30; test: as above; conditions: P. falciparum in erythrocytes, SYBR Green DNA, 72 h; series mostly up to 12.8 µM
In short: as §1

[11] = tested on: GB4; test: as above; conditions: P. falciparum in erythrocytes, SYBR Green DNA, 72 h; series mostly up to 12.8 µM
In short: as §1

[12] = tested on: P94_40; test: as above; conditions: P. falciparum in erythrocytes, SYBR Green DNA, 72 h; series mostly up to 12.8 µM
In short: as §1

[13] = tested on: CP291; test: as above; conditions: P. falciparum in erythrocytes, SYBR Green DNA, 72 h; series mostly up to 12.8 µM
In short: as §1

[14] = tested on: DIV14; test: as above; conditions: P. falciparum in erythrocytes, SYBR Green DNA, 72 h; series mostly up to 12.8 µM
In short: as §1

[15] = tested on: PC26; test: as above; conditions: P. falciparum in erythrocytes, SYBR Green DNA, 72 h; series mostly up to 12.8 µM
In short: as §1

[16] = tested on: W2; test: as above; conditions: P. falciparum in erythrocytes, SYBR Green DNA, 72 h; series mostly up to 12.8 µM
In short: as §1

[17] = biological target: Cytochrome P450 3A4 (Homo sapiens) (UniProt P08684); test: qHTS Assay for Inhibitors and Substrates of Cytochrome P450 3A4 (AID 884); note: nearly all actives have a fitted effect of over 50% in size; note: potency is the fitted concentration of half-maximal effect; for activity change, negative = inhibition: % is set by controls: 0 for no effect and ±100 for the full control effect
Cytochrome P450 3A4 (Homo sapiens), sequence (P08684 whole entry, looked up): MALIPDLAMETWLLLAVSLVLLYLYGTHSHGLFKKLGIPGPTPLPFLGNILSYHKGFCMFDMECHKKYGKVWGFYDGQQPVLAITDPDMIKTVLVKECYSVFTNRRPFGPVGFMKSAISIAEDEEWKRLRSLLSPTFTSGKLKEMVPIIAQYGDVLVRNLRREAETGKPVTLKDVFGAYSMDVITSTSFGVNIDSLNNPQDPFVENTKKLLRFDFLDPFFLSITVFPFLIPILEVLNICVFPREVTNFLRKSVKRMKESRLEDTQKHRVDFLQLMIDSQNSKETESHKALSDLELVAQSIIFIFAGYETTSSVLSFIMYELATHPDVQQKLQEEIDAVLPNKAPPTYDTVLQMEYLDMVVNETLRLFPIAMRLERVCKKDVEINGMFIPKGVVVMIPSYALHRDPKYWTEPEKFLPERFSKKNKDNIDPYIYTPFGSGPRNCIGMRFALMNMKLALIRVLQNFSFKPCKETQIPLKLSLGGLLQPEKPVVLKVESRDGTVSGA
In short: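 20 nM human CYP3A4 with 25 uM Luciferin-PPXE (at KM) in 200 mM KPO4, preincubated 10 min with compound; NADPH regeneration started a 60 min RT reaction. Luciferin detected by luminescence, normalized to 57 uM ketoconazole as full inhibition.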

[18] = biological target: Cytochrome P450 3A4 (Homo sapiens) (UniProt P08684); test: qHTS Assay for Activators of Cytochrome P450 3A4 (AID 885); note: nearly all actives have a fitted effect of over 65% in size
In short: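 20nM CYP3A4 + 25uM Luciferin-PPXE (=KM), 200mM KPO4; cpd 10 min RT; NADPH regen, 60 min RT; stop w/ detection buffer, 20 min; luminescence. Normalized to 57 uM ketoconazole.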

[19] = biological target: Cytochrome P450 2C9 (Homo sapiens) (UniProt P11712); test: qHTS Assay for Inhibitors and Substrates of Cytochrome P450 2C9 (AID 883); note: % is set by controls: 0 for no effect and ±100 for the full control effect; nearly all actives have a fitted effect of over 60% in size
Cytochrome P450 2C9 (Homo sapiens), sequence (P11712 whole entry, looked up): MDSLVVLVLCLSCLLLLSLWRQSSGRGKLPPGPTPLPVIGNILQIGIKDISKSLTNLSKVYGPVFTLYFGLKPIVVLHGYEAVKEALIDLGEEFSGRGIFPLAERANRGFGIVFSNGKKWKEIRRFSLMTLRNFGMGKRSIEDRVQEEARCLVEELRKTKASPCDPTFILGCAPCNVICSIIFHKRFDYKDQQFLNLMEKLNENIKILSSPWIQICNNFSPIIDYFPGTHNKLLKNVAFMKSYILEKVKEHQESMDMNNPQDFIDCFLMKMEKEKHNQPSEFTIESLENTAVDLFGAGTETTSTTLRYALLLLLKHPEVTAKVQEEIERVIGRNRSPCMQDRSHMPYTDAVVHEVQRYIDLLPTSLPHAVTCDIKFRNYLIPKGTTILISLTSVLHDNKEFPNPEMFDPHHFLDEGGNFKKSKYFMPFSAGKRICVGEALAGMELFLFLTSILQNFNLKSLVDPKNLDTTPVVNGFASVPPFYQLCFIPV
In short: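 Turnover of Luciferin-H (100uM, KM) by 10nM human CYP2C9 was measured over 60 min at 37C with NADPH regeneration; inhibitors and some substrates reduce luminescence. Data normalized to sulphaphenazole 57uM.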

[20] = biological target: Cytochrome P450 2C19 (Homo sapiens) (UniProt P33261); test: qHTS Assay for Inhibitors and Substrates of Cytochrome P450 2C19 (AID 899); note: nearly all actives have a fitted effect of over 60% in size
Cytochrome P450 2C19 (Homo sapiens), sequence (P33261 whole entry, looked up): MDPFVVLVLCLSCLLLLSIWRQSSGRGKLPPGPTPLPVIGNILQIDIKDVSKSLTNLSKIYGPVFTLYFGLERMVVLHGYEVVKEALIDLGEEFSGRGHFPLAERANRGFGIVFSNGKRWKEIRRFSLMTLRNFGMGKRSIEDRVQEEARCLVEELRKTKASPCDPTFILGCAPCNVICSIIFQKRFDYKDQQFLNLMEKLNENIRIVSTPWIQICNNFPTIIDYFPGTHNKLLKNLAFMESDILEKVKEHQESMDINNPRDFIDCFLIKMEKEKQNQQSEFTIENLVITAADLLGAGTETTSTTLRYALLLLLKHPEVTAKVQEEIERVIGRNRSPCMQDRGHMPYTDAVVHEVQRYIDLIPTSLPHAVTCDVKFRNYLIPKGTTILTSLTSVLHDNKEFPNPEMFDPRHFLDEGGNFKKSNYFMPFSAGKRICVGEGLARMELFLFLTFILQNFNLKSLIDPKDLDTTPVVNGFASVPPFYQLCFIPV
In short: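 Reactions contain 5nM enzyme, 10uM Luciferin-H EGE (KM) and 50mM KPO4; compound preincubates 10 min at 37C, NADPH regeneration starts turnover for 60 min. Luminescence after detection reagent gives activity.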

CC[N+](CC)(CC)CC[C@](O)(c1ccccc1)C1CCCCC1
inactive: Potency [2] | Potency [3] | Potency [4] | Potency [5] | Potency [6] | Potency [7] | Potency [8] | Potency [9] | Potency [10] | Potency [11] | Potency [12]
active: Potency [1] 0.02 µM

CN1C(=O)C[C@H](c2ccccc2)C1=O
inactive: Potency [2] | Potency [3] | Potency [4] | Potency [5] | Potency [13] | Potency [6] | Potency [7] | Potency [8] | Potency [14] | Potency [9] | Potency [10] | Potency [11] | Potency [12] | Potency [15] | Potency [16]

NC(=O)N[C@H]1NC(=O)NC1=O
inactive: Potency [3] | Potency [4] | Potency [5] | Potency [13] | Potency [6] | Potency [7] | Potency [14] | Potency [9] | Potency [10] | Potency [12] | Potency [15] | Potency [16]

CC(=O)OCC(=O)[C@@]1(O)CC[C@@H]2[C@H]3CCC4=CC(=O)C=C[C@]4(C)[C@]3(F)[C@@H](O)C[C@@]21C
inactive: Potency [2] | Potency [3] | Potency [4] | Potency [5] | Potency [13] | Potency [6] | Potency [7] | Potency [8] | Potency [14] | Potency [9] | Potency [10] | Potency [11] | Potency [15] | Potency [16]

Cc1noc(C)c1-c1nc(Nc2ccncc2)c2ccccc2n1
active: Potency [17] 0.316 µM
inactive: Potency [18]

NS(=O)(=O)c1cc2c(cc1Cl)N[C@@H](C(Cl)Cl)NS2(=O)=O
inactive: Potency [2] | Potency [3] | Potency [4] | Potency [5] | Potency [13] | Potency [6] | Potency [7] | Potency [8] | Potency [14] | Potency [9] | Potency [10] | Potency [11] | Potency [12] | Potency [15]

CC(=O)O[C@]1(C(C)=O)CC[C@@H]2[C@@H]3C=C(C)C4=CC(=O)CC[C@@]4(C)[C@H]3CC[C@]21C
inactive: Potency [17] | Potency [3] | Potency [4] | Potency [5] | Potency [13] | Potency [6] | Potency [7] | Potency [8] | Potency [14] | Potency [9] | Potency [10] | Potency [11] | Potency [12] | Potency [16]

Cc1cccc(C)c1NC(=O)[C@H](C)N
inactive: Potency [2] | Potency [7] | Potency [12] | Potency [16]

CO[C@H]1[C@H](O[C@H]2O[C@@H](C)[C@@H](O[C@@H]3C[C@](C)(O)[C@H](OC(=O)CC(C)C)[C@H](C)O3)[C@@H](N(C)C)[C@@H]2O)[C@@H](CC=O)C[C@@H](C)[C@@H](O)/C=C\C=C/C[C@@H](C)OC(=O)C[C@H]1OC(C)=O
inactive: Potency [18] | Potency [2]
active: Potency [16] 1.61 µM

CC(C)(N=NC(C)(C)C(=N)N)C(=N)N
inactive: Potency [18] | activity change, negative = inhibition [1] 23.6% [at 11.4 µM]

CC[C@H](CO)NCCN[C@@H](CC)CO
inactive: Potency [19] | Potency [2] | Potency [3] | Potency [4] | Potency [5] | Potency [13] | Potency [6] | Potency [7] | Potency [14] | Potency [9] | Potency [10] | Potency [11] | Potency [12] | Potency [15] | Potency [16]

CCCC[C@H](CC)CN1CN(C[C@@H](CC)CCCC)CC(C)(N)C1
active: Potency [1] 1.26 µM
inactive: Potency [2] | Potency [3] | Potency [4] | Potency [5] | Potency [13] | Potency [6] | Potency [7] | Potency [14] | Potency [9] | Potency [10] | Potency [11] | Potency [12] | Potency [15]

CC(=O)N[C@H](CS)C(=O)O
inactive: Potency [19] | Potency [17] | Potency [1] | Potency [20]

CCOC(=O)[C@H](CCc1ccccc1)N[C@@H](C)C(=O)N1[C@H](C(=O)O)C[C@H]2CCC[C@@H]21
inactive: outcome [20] | Potency [2] | Potency [3] | Potency [4] | Potency [5] | Potency [13] | Potency [6] | Potency [7] | Potency [8] | Potency [14] | Potency [9] | Potency [11] | Potency [12] | Potency [15] | Potency [16]

COc1c(O[C@H]2O[C@@H](CO)[C@@H](O)[C@@H](O)[C@@H]2O)cc2c(c1OC)-c1ccc(SC)c(=O)cc1[C@H](NC(C)=O)CC2
inactive: Potency [2] | Potency [3] | Potency [4] | Potency [5] | Potency [13] | Potency [6] | Potency [7] | Potency [14] | Potency [9] | Potency [10] | Potency [11] | Potency [12] | Potency [15] | Potency [16]

COc1cc2c(cc1OC)-c1cc3ccc(OC)c(OC)c3c[n+]1CC2
inactive: Potency [18]

CCC(=O)O[C@@H]1[C@H](C)O[C@H](O[C@H]2[C@@H](N(C)C)[C@H](O)[C@@H](O[C@@H]3[C@@H](CC=O)C[C@@H](C)[C@@H](O)/C=C\C=C/C[C@@H](C)OC(=O)C[C@@H](OC(=O)CC)[C@H]3OC)O[C@H]2C)C[C@]1(C)O
active: Potency [16] 2.03 µM
inactive: Potency [8] | Potency [14] | Potency [10] | Potency [11] | Potency [15]

From PubChem BioAssay (NCATS)
